Results: the supplement of paper PMC13380429
Values without a mark were called inactive.

Tested on: Vero E6 infected with SARS-CoV-2
Assay: inhibition of SARS-CoV-2 cytopathic effect; higher = more antiviral protection, active = above 15
Settings: 48 h

Row | SMILES | inhibition of SARS-CoV-2 cytopathic effect (1 nM) | inhibition of SARS-CoV-2 cytopathic effect (8.33 nM) | inhibition of SARS-CoV-2 cytopathic effect (100 nM) | inhibition of SARS-CoV-2 cytopathic effect (833.33 nM) | inhibition of SARS-CoV-2 cytopathic effect (10000 nM)
1 | Cc1ncc(COP(=O)([O-])[O-])c(CN(CCN(CC(=O)O)Cc2c(COP(=O)([O-])O)cnc(C)c2O)CC(=O)O)c1O.[Mn].[Na+].[Na+].[Na+] [Mangafodipir (trisodium)] | -2.31% | -3.12% | -2.65% | -1.43% | -3.61%
2 | C[C@H](NCc1ccc(OCc2cccc(F)c2)cc1)C(N)=O [safinamide] | 4.62% | 5.34% | 2.52% | 0.07% | -0.48%
3 | CCNC(=O)CCC/C=C\C[C@@H]1[C@@H](/C=C/[C@@H](O)CCc2ccccc2)[C@H](O)C[C@@H]1O [bimatoprost] | -2.31% | -0.42% | -0.15% | -0.88% | 3.04%
4 | Cc1[nH]nc(C(F)(F)F)c1Cc1sc2c(c1C(=O)N1C[C@](C)(O)CO1)c(=O)n(C)c(=O)n2C(C)C | 1.31% | -1.35% | 1.71% | 0.45% | 2.23%
5 | CCc1cc(/C(C)=N/OCc2ccc(C3CCCCC3)c(C(F)(F)F)c2)ccc1CN1CC(C(=O)O)C1 [siponimod] | -0.21% | -1.67% | -0.01% | -0.18% | 1.37%
6 | OC(CNCC(O)C1CCc2cc(F)ccc2O1)C1CCc2cc(F)ccc2O1 (stereo not given) [nebivolol] | -8.56% | -2.57% | -0.54% | -2.81% | -3.97%
7 | NNC(=O)CSc1nc2scc(-c3ccccc3)c2c(=O)n1-c1ccccc1 | -1.69% | 1.94% | -0.83% | -2.58% | -1.58%
8 | N#C/C(=C1/SC[C@@H](c2ccc(Cl)cc2Cl)S1)n1ccnc1 [luliconazole] | 1% | 1.92% | 2.17% | 1.1% | 3.29%
9 | COc1ccc(/C=C\c2cc(OC)c(OC)c(OC)c2)cc1O [combretastatin-A-4] | 1.94% | 1.57% | -1.22% | -2.08% | -0.45%
10 | COc1cc(OC)cc(N(CCNC(C)C)c2ccc3ncc(-c4cnn(C)c4)nc3c2)c1 [erdafitinib] | 1.71% | -0.38% | 0.68% | -1.43% | 11.7%
11 | N=C(C[C@@H](O)COc1ccccc1-c1ccccc1)N1CCCCC1 | -5.21% | -4.99% | 0.04% | -2.13% | -2.77%
12 | N#Cc1c(Oc2ccc(F)c(NC(=O)Cc3cccc(C(F)(F)F)c3)c2)ccc2nc(NC(=O)C3CC3)sc12 | 0.58% | 2.74% | 2.56% | 0.34% | -7.91%
13 | CCCCCCCCCCCCOS(=O)(=O)O [dodecyl-sulfate] | -0.285% | 1.83% | 1.98% | 0.175% | 0.47%
14 | NC(=O)c1nc(Nc2ccccc2)sc1NC(=O)C1CCCCC1 | 1.69% | 3.22% | -0.11% | -8.95% | -4.1%
15 | c1cnc(SCc2cccnc2)nc1 [tasuldine] | 1.94% | 1.66% | 0.38% | 0.69% | 1.89%
16 | CC(C)CC(N)=O [isovaleramide] | 1.36% | -1.79% | 1.18% | 0.06% | 0.19%
17 | Cc1ccccc1-n1c(CF)nc2ccc(N)cc2c1=O [afloqualone] | -0.9% | 0.95% | -0.71% | -0.49% | 1.46%
18 | C[C@@]1(F)[C@H](O)[C@@H](CO)O[C@H]1n1ccc(N)nc1=O | 0.11% | -0.83% | -0.8% | 1.12% | 0.26%
19 | CCC(=O)NC1CCc2cccc(OC)c2C1 (stereo not given) | 0.92% | 1.4% | 2.16% | 7.57% | 4.57%

Row | SMILES | inhibition of SARS-CoV-2 cytopathic effect (1 nM) | inhibition of SARS-CoV-2 cytopathic effect (8.33 nM) | inhibition of SARS-CoV-2 cytopathic effect (100 nM) | inhibition of SARS-CoV-2 cytopathic effect (833.33 nM) | inhibition of SARS-CoV-2 cytopathic effect (10000 nM)
20 | CC(C)(O)[C@@H]1[C@H]2OC(=O)[C@@H]1[C@]1(O)C[C@H]3O[C@]34C(=O)O[C@H]2[C@]14C [picrotin] | -0.34% | 1.31% | 1.26% | -0.13% | 3.22%
21 | CC(C)C[C@@H](N)C(=O)N[C@H]1C(=O)N[C@@H](CC(N)=O)C(=O)N[C@H]2C(=O)N[C@H]3C(=O)N[C@H](C(=O)N[C@H](C(=O)O)c4cc(O)cc(O)c4-c4cc3ccc4O)[C@H](O)c3ccc(c(Cl)c3)Oc3cc2cc(c3O[C@@H]2O[C@H](CO)[C@@H](O)[C@H](O)[C@H]2O[C@H]2C[C@](C)(N)[C@H](O)[C@H](C)O2)Oc2ccc(cc2Cl)[C@H]1O [norvancomycin] | -0.51% | 2.53% | 11.9% | 1.73% | -2.8%
22 | CCCCCCCC/C=C\CCCCCCCC(=O)NCc1ccc(O)c(OC)c1 [olvanil] | 1.88% | -0.08% | 4.43% | 1.07% | 2.19%
23 | CCOC(=O)c1cncn1[C@H](C)c1ccccc1 [etomidate] | 0.18% | -0.71% | -2.47% | 1.97% | 0.06%
24 | CC(=O)OCC(=O)[C@@]1(O)CC[C@H]2[C@@H]3CCC4=CC(=O)C=C[C@]4(C)[C@@]3(F)[C@@H](O)C[C@@]21C [isoflupredone-acetate] | 2.83% | 2.61% | 0.09% | 1.17% | 1.02%
25 | COc1cc2ncnc(Sc3nnc(C)s3)c2cc1OC | -1.42% | 0.72% | 3.01% | 1.54% | 24.4% (active)
26 | COCc1nnc(N2CC(Oc3ccc(F)cc3Cl)C2)n1-c1ccc(OC)nc1 | -1.23% | -3.96% | -0.12% | -1.42% | -1.43%
27 | Oc1ccc2c(c1)CC[C@H](c1ccccc1)[C@@H]2c1ccc(OCCN2CCCC2)cc1 [lasofoxifene] | -1.63% | 4.35% | 0.8% | -0.28% | 49.6% (active)
28 | N=C1N[C@H]2[C@H](CS[C@H]2CCCCC(=O)O)N1 [2-iminobiotin] | -0.5% | 1.48% | -1.14% | -2.01% | -2.17%
29 | CC1(C)S[C@@H]2[C@H](N3C(=O)[C@@H](c4ccccc4)NC3(C)C)C(=O)N2[C@H]1C(=O)O [hetacillin] | -0.32% | 0.69% | 0.82% | 2.11% | 2.77%
30 | O=c1[nH]c(=O)n([C@H]2C[C@H](O)[C@@H](CO)O2)cc1F [floxuridine] | 1.42% | 1.34% | -1.95% | -2.04% | -4.05%
31 | CN(C)[C@@H]1C(O)=C(C(N)=O)C(=O)[C@@]2(O)C(O)=C3C(=O)c4c(O)ccc(Cl)c4[C@@](C)(O)[C@H]3C[C@@H]12 | 0.81% | 3.66% | 0.73% | 1.21% | -0.28%
32 | COc1ncc2cc(C(=O)Nc3cc(C(=O)NCc4cccc(Cl)c4)ccc3Cl)c(=O)[nH]c2n1 | -2.51% | 1.46% | 0.99% | 0.54% | 2.62%
33 | COc1ccc(-c2ccc3cc(C(=O)O)ccc3c2)cc1C12CC3CC(CC(C3)C1)C2 [adapalene] | -0.05% | -0.29% | 2.4% | 2.31% | 3.12%
34 | CCCN(CCC)[C@H]1CCc2cccc(O)c2C1 [8-hydroxy-DPAT] | -1.75% | 1.08% | 1.06% | -0.13% | -3.59%
35 | COc1ccc(C2=N[C@@H](c3ccc(Cl)cc3)[C@@H](c3ccc(Cl)cc3)N2C(=O)N2CCNC(=O)C2)c(OC(C)C)c1 [nutlin-3] | 1.71% | 1.61% | 5.23% | 5.08% | 3.38%
36 | CC(COc1ccccc1)N(CCCl)Cc1ccccc1 (stereo not given) [phenoxybenzamine] | 2.45% | 2.51% | 1.57% | 0.91% | -0.17%
37 | Cc1cc([N+](=O)[O-])ccc1NS(=O)(=O)c1cc(Cl)ccc1Cl | -3.81% | -2.34% | -0.48% | 0.28% | 2.09%
38 | Clc1ccc(COC(Cn2ccnc2)c2ccc(Cl)cc2Cl)c(Cl)c1 (stereo not given) [miconazole] | -1.92% | 0.22% | -0.38% | 0.7% | -4.16%
